Screening results (PubChem BioAssay)
ERa coact pot: enhances coactivator binding to human estrogen receptor alpha; coactivator binding (% of control), % at 25.6 µM; AID 639; 86,000 compounds, 1.3% hits; TR-FRET ERalpha-LBD/SRC-Cy5 coactivator binding, 2 h; 100 = basal binding, no effect; P03372; in the data active = activity above about 200%;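 note: binding measured in presence of low estradiol as agonist stimulus; 0% = peptide alone without receptor and 100% = receptor with peptide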
EphB4 ephrin blk: blocks human EphB4 binding to ephrin-B2; EphB4 LBD / TNYL-RAW-Alexa532 peptide, fluorescence polarization; inhibition, % at 7 µM; 97,000 compounds, 0.15% hits;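 active = inhibition above the screen-wide mean inhibition plus 3 SD, cut at about 15% in these data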;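 note: 0% = DMSO wells and 100% = excess unlabeled TNYL-RAW peptide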
ERb SRC1 inh: blocks coactivator binding to human estrogen receptor beta. TR-FRET ER-beta LBD / SRC1-Cy5 peptide binding; receptor agonist-loaded with 1 µM estradiol. inhibition, % at 25.6 µM. 86,000 compounds, 1.3% hits;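 active = compounds whose percent inhibition of the receptor-coactivator binding signal exceeds about 50% in the single-dose screen, limit read from the data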;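 note: 0% = receptor plus peptide wells without compound and 100% = peptide-only wells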
Target sequence (Q92731 whole entry, looked up, the tested form may be a part): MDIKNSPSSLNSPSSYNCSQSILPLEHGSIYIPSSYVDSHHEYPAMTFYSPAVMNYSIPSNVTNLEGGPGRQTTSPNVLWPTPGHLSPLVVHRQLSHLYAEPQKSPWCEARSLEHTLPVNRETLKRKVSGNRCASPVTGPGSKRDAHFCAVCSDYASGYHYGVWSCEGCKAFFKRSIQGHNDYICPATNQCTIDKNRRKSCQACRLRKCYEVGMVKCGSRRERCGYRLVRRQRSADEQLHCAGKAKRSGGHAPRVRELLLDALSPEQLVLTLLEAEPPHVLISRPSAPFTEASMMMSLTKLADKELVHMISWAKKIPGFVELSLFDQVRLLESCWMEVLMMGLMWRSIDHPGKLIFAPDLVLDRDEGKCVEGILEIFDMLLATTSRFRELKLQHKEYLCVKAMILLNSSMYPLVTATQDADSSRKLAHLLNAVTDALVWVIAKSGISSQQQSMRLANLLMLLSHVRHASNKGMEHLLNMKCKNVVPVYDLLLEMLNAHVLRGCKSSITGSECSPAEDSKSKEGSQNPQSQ
MT1-MMP txn act: activates MT1-MMP transcription | HT1080 MT1-MMP promoter luciferase reporter, luminescence, overnight; active compounds read high | activation factor at 10 µM | 86,000 compounds, 0.16% hits | AID 750;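 active = activation factor of at least 2 for MT1-MMP transcription at 10 µM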
ERa coact inh: blocks coactivator binding to human estrogen receptor alpha; 86,000 compounds, 1.7% hits; TR-FRET ER-alpha LBD / SRC-1 peptide, estradiol-bound; inhibition, % at 25.6 µM; P03372; in the data active = inhibition above about 50%;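 note: 0% = receptor plus peptide control and 100% = peptide only without receptor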
Candida biofilm: kills Candida albicans biofilms | C. albicans biofilm + clotrimazole, Alamar Blue | inhibition, % at 6 µM | 85,000 compounds, 0.14% hits | AID 834;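 active = inhibition above 20%; inactive = inhibition below 20%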;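 note: preformed 24 hr biofilms exposed to compound for 48 hr; 0% = biofilm without compound and 100% = blank killed by clotrimazole plus chlorhexidine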
An asterisk follows results filed as active; . = not tested or not shown; [ ] = another dose, or the depositor's remark. Shown are actives, neighbours in structure and some others; about 3.2% of the full set was active somewhere.

SMILES	ERa coact pot	EphB4 ephrin blk	ERb SRC1 inh	MT1-MMP txn act	ERa coact inh	Candida biofilm
O=C1NC(=S)SC1=C1CCCC1	38.6	5.3	56.2*	1	45.6	4.8
CCOC(=O)c1sc(C)c2c1NC(c1ccc(N(C)C)cc1)NC2=O (stereo not drawn)	216.0*[fluorescence artefact?]	-2.2	11.7	1.2	11.1	4.0
Cc1cc(=O)n(CC(C)C)c(O)c1C#N	113.2	16.6*	-1.2	1.1	-9.7	-2.8
O=c1[nH]c2cc3c(cc2cc1CN(Cc1ccccc1)Cc1nnnn1Cc1ccco1)OCCO3	216.3*	-6.3	25.8	1	20.3	3.8
C=CCNc1nc(NCc2ccccc2)c(C#N)c2c1CN(C)CC2	100.1	5.0	3.2	1.6	-1.4	-0.5
c1csc(-c2csc(-c3cccs3)n2)c1	143.0	-6.2	-2.8	1.4	-5.5	2.3
Cc1cc(NC(=O)CSc2nc3c(sc4ccccc43)c(=O)n2CCc2ccccc2)n[nH]1	130.6	-3.3	37.2	1	50.5*[fluorescence artefact?]	0.6
COc1ccc2[nH]c(=O)c(-c3noc(-c4ccccc4)n3)cc2c1	188.0	3.3	61.0*[fluorescence artefact?]	1.2	69.1*[fluorescence artefact?]	-2.8
Cc1cccc2nc(=S)n(C(=O)c3ccco3)n12	110.6	-8.8	1.1	2.1*	1.9	5.0
COc1cccc(-n2nnc3c(=O)n(Cc4ccc(Br)cc4)cnc32)c1	353.7*[fluorescence artefact?]	1.2	33.8	1.3	51.9*[fluorescence artefact?]	2.3
